PubChem BioAssay (NCATS)
Inconclusive results are not listed. Where a call stands in place of a potency, no number is given. Calls of active or inactive are those of the source. Calls come from the whole dose curve; as a rule, active = well fitted cell-killing curve with a large enough effect; inconclusive = small, poorly fitted or top-dose-only effect, or effect the other way; inactive = flat fitted curve, though single readings scatter.

tested on: SKOV3; assay: Primary qHTS to identify gynecologic anti-cancer compounds using libraries of approved drugs and bioactive compounds (AID 1345084); settings: Gynecologic cancer cell panel viability, ATPlite luminescence, 48 h; series mostly up to 57.5 µM; note: nearly all actives have a fitted effect of over 55% in size
Summary of the method: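 Cytotoxicity screen measuring ATP content by luciferase luminescence. Each compound is applied at five concentrations for 48 h at 37 C with 5% CO2.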

Question: Which Potency does the source give for `O=C(OC[C@H]1O[C@@H](Oc2ccccc2CO)[C@H](O)[C@@H](O)[C@@H]1O)c1ccccc1` here?
Answer: Its Potency is “inactive”.

Question: With `CC1=CCC(O)C2(C)CCC3C(C)C(=O)OC3C12` (centres undefined) as the compound, how does the Potency read?
Answer: Its Potency is “inactive”.

Question: For `COc1cc(CC2COC(c3ccc(OC4OC(CO)C(O)C(O)C4O)c(OC)c3)C2CO)ccc1O` (centres undefined), which Potency is on record?
Answer: Its Potency is “inactive”.

Question: How did the Potency turn out when `CC(C)Oc1ccc(-c2nc(-c3cccc4c3CCC4NCCC(=O)O)no2)cc1C#N` (centres undefined) was run?
Answer: Its Potency is “inactive”.

Question: How did the Potency turn out when `O=C(O)CCc1cccc(O)c1O[C@@H]1O[C@H](CO)[C@@H](O)[C@H](O)[C@H]1O` was run?
Answer: Its Potency is “inactive”.

Question: Which Potency does the source give for `CC1(C)COC(=O)[C@@H]1O[C@@H]1O[C@H](CO)[C@@H](O)[C@H](O)[C@H]1O` here?
Answer: The Potency was “inactive”.

Question: How did the Potency turn out when `O=C(OCc1ccccc1O[C@@H]1O[C@H](CO)[C@@H](O)[C@H](O)[C@H]1O)C1(O)C=CCCC1O` (some centres undefined) was run?
Answer: Its Potency is “inactive”.

Question: For `CC(=O)O[C@H]1C[C@@H](O)C(C)(C)C2C[C@@H](OC(C)=O)[C@]3(C)C(CC[C@@]4(C)[C@H](c5ccoc5)OC(=O)[C@H]5O[C@]543)[C@]21C` (some centres undefined), which Potency is on record?
Answer: The Potency was “inactive”.

Question: For `CCNC(=O)OC1CCN(c2nncc3cc(OC)c(OC)cc23)CC1`, which Potency is on record?
Answer: Its Potency is “inactive”.

Question: Which Potency does the source give for `C[C@]12CC[C@@H]3c4ccc(O)cc4CC[C@H]3[C@@H]1C[C@@H](O[C@@H]1O[C@H](C(=O)O)[C@@H](O)[C@H](O)[C@H]1O)[C@@H]2O` here?
Answer: The Potency was “inactive”.

Question: For `CC(=O)c1ccc(O[C@@H]2O[C@H](CO[C@@H]3OC[C@@H](O)[C@H](O)[C@H]3O)[C@@H](O)[C@H](O)[C@H]2O)cc1`, which Potency is on record?
Answer: The Potency was “inactive”.

Question: `CC[C@@H]1C(=O)O[C@]23C=C[C@@H]4C(C(=O)OC)=CO[C@H](O[C@@H]12)[C@@H]43` was tested. Which Potency did it give?
Answer: The Potency was “inactive”.

Question: `CC(O)C1CCC2C3CCC4CC(OC5OC(C(=O)O)C(O)C(O)C5O)CCC4(C)C3CCC12C` (centres undefined) was tested. Which Potency did it give?
Answer: Its Potency is “inactive”.

Question: For `CC(O)CCc1ccc(O[C@@H]2O[C@H](CO)[C@@H](O)[C@H](O)[C@H]2O)cc1` (some centres undefined), which Potency is on record?
Answer: Its Potency is “inactive”.

Question: `Cc1sc(C)c(C(=O)NC2(c3ccc(C(=O)O)cc3)CC2)c1Cc1ccc(C(F)(F)F)cc1` was tested. Which Potency did it give?
Answer: The Potency was “inactive”.

Question: For `C=CC(C)(O)CC/C=C(\C)C1CC=C(C)C(=O)O1` (centres undefined), which Potency is on record?
Answer: Its Potency is “inactive”.

Question: `COc1cc(O[C@@H]2O[C@H](CO[C@H]3OC[C@](O)(CO)[C@H]3O)[C@@H](O)[C@H](O)[C@H]2O)cc(OC)c1O` was tested. Which Potency did it give?
Answer: Its Potency is “inactive”.

Question: Which Potency does the source give for `CC1(C)OC(=O)C=C[C@@]2(C)C1CC(=O)[C@]1(C)C2CC[C@@]2(C)[C@H](c3ccoc3)OC(=O)[C@H]3O[C@]321` (some centres undefined) here?
Answer: Its Potency is “inactive”.

Question: For `C/C=C1/C[N+](C)([O-])C2Cc3c([nH]c4ccccc34)C(=O)CC1C2C(=O)OC` (centres undefined), which Potency is on record?
Answer: Its Potency is “inactive”.

Question: `Cc1occc(=O)c1O[C@@H]1O[C@H](COC(=O)CC(C)(O)CC(=O)O)[C@@H](O)[C@H](O)[C@H]1O` (some centres undefined) was tested. Which Potency did it give?
Answer: Its Potency is “inactive”.

Question: Which Potency does the source give for `COC(=O)[C@]1(C)CCC[C@@]2(C)[C@@H]3CC[C@@H]4C[C@@]3(CC[C@@H]21)C[C@H]4C(=O)O` here?
Answer: Its Potency is “inactive”.

Question: With `CN1CCN(c2nc(-c3ccc(C(=O)NC4(C(=O)NCC#N)CCCCC4)cc3)cs2)CC1` as the compound, how does the Potency read?
Answer: Its Potency is “inactive”.

Question: `Cc1nc2cc(-c3cc(F)cc(C#N)c3)ccc2s1` was tested. Which Potency did it give?
Answer: The Potency was “inactive”.

Question: Which Potency does the source give for `Cc1ccc2nc(NC(=O)CSc3nc4c(c(=O)n3-c3ccc(F)cc3)SCC4)sc2c1` here?
Answer: Its Potency is “inactive”.

Question: `CCCNCCOc1ccc(NC(=O)c2c[nH]c3c2C(=O)CCC3)cc1F` was tested. Which Potency did it give?
Answer: The Potency was “inactive”.

Question: How did the Potency turn out when `CNc1nc(Nc2cn(C(C)(C)C#N)nc2C)ncc1C(F)(F)F` was run?
Answer: The Potency was “inactive”.

Question: `COc1cnc(-n2cnc(C)n2)c2[nH]cc(C(=O)C(=O)N3CCN(C(=O)c4ccccc4)CC3)c12` was tested. Which Potency did it give?
Answer: Its Potency is “inactive”.

Question: With `CC1(C)Oc2ncnc(N)c2N=C1c1ccc(C2CCC(CC(=O)O)CC2)cc1` (centres undefined) as the compound, how does the Potency read?
Answer: The Potency was “inactive”.

Question: Which Potency does the source give for `COc1cc(/C=C/C(=O)O[C@@H]2C[C@@](O)(C(=O)O)C[C@@H](O)[C@@H]2O)ccc1O` here?
Answer: Its Potency is “inactive”.

Question: With `CC1=CC(=O)C(=C(C)C)CC2C(C)(O)CCC12O` (centres undefined) as the compound, how does the Potency read?
Answer: Its Potency is “inactive”.

Question: Which Potency does the source give for `CC(C)[C@@](O)(c1ccc2cc(OC(F)F)c(OC(F)F)cc2c1)c1cn[nH]n1` here?
Answer: The Potency was “inactive”.

Question: `Nc1ncnc2c1c(COc1cccc(Cl)c1)nn2C1CCOCC1` was tested. Which Potency did it give?
Answer: The Potency was “inactive”.

Question: For `CC(=O)O[C@@H]1[C@H](OC(C)=O)C[C@@]2(C)C(CC[C@@H](C)[C@]23Cc2c(O)cc4c(c2O3)CN([C@@H](CCC(=O)O)C(=O)O)C4=O)C1(C)C` (some centres undefined), which Potency is on record?
Answer: The Potency was “inactive”.

Question: With `COCCCc1sc(-c2ccccc2)nc1C(=O)Nc1ccccc1-c1nc2cc(CN3CCCC3)cnc2s1` as the compound, how does the Potency read?
Answer: Its Potency is “inactive”.

Question: `CC[C@@H](Nc1c(Nc2cccc(C(=O)N(C)C)c2O)c(=O)c1=O)c1ccc(C)o1` was tested. Which Potency did it give?
Answer: The Potency was “inactive”.

Question: `C=C1[C@H](OC(C)=O)[C@H]2[C@@H](OC(C)=O)C(C)C[C@]2(OC(C)=O)C(=O)[C@H](C)/C=C/C(C)(C)C(=O)[C@H](OC(=O)C(C)C)[C@H]1OC(C)=O` (some centres undefined) was tested. Which Potency did it give?
Answer: Its Potency is “inactive”.

Question: For `CC1=C(CC/C(C)=C/C(=O)O)[C@@]2(C)CCCC(C)(C)C2CC1=O` (some centres undefined), which Potency is on record?
Answer: Its Potency is “inactive”.

Question: How did the Potency turn out when `CCC(C)/C=C(C)/C=C/C1=CC2=C(Cl)C(=O)C(C)(OC(C)=O)C(=O)C2=CN1CCCCC(N)C(=O)O` (centres undefined) was run?
Answer: Its Potency is “inactive”.

Question: With `CC(=O)O[C@H]1[C@H](O[C@H]2CC[C@]34C[C@]35CC[C@]3(C)[C@@H]([C@@]6(C)CC[C@@H](C(C)(C)O)O6)[C@@H](O)C[C@@]3(C)[C@@H]5C[C@H](O[C@@H]3O[C@H](CO)[C@@H](O)[C@H](O)[C@H]3O)[C@H]4C2(C)C)OC[C@@H](OC(C)=O)[C@@H]1O` as the compound, how does the Potency read?
Answer: Its Potency is “inactive”.
